# Sfp inh: Sfp phosphopantetheinyl transferase inhibition | Q9F4F7 | Biochemical Sfp PPTase activity, qHTS | Potency, µM, for the others: largest response in the series, negative = inhibition, actives largely listed as inhibitors | hit rate 3.5% among 310,000;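 further: the enzyme is Sfp with the accession as filed and its product quenches rhodamine fluorescence; 0% = enzyme reaction without inhibitor and -100% = no enzyme wells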
#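 With Hepes-Na pH 7.6 buffer containing 10 mM MgCl2, Sfp (15 nM) modified BHQ-2-YbbR (12.5 uM) using rhodamine-CoA (5 uM). Two reads 30 minutes apart at 525/598 nm yielded each well's rate.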
# PLK1 PBD block: inhibitors of human PLK1 polo-box domain binding; P53350; Plk1 PBD binding of FITC phosphopeptide, fluorescence polarization; Potency, µM, inactives show max response, negative = inhibition, actives largely listed as inhibitors; hit rate 2.8% among 360,000; AID 720504; further: series mostly up to about 57 µM; nearly all actives have a fitted effect of over 65% in size
# ALDH1A1 inh: inhibitors of human aldehyde dehydrogenase 1A1; hit rate 7.3% among 220,000; Potency, µM (titrated, usually from 75.3 µM), inactives show at the highest dose activity, negative = inhibition, hits mostly inhibitors; Purified ALDH1A1, NADH fluorescence, propionaldehyde substrate; P00352; AID 1030; active means well fitted inhibition curve with a large enough effect, not every such curve was filed as active; inconclusive means small, poorly fitted or top-dose-only effect, or another doubt; inactive means no such curve, though single readings can be large or run the other way;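 further: plate controls were no enzyme wells and a reference inhibitor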
# RORgamma inh: blocks mouse ROR gamma transcriptional activity. P51450. Drosophila S2 Gal4-RORgamma UAS-luciferase reporter, 20 h. Potency, µM (titrated, usually from 53.6 µM), without a hit: at the highest dose activity change, negative = inhibition, usual class: inhibitors. hit rate 5.4% among 310,000. AID 2551; further: nearly all actives have a fitted effect of over 60% in size
# Target sequence (P51450 whole entry, looked up, the tested form may be a part): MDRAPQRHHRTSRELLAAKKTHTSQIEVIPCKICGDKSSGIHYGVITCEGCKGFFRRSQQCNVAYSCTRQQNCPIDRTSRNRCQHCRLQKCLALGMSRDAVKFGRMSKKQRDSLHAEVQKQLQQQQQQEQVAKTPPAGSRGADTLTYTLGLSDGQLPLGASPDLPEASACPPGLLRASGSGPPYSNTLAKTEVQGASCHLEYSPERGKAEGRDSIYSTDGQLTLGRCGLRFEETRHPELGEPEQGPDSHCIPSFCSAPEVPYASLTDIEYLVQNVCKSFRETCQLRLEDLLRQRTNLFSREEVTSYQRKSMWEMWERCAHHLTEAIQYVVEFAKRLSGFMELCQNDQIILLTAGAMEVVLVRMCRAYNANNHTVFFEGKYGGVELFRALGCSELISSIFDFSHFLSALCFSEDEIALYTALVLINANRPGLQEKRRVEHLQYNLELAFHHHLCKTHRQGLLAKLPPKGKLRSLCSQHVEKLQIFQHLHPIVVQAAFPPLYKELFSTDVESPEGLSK
#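 Schneider cells (Drosophila), stable Gal4 DBD–ROR gamma + UAS-luc; 1 hr cmpd preincubation; Cu2+ induction 700 uM final; 20 hr ambient; luminescence.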
# Gal4-VP16 FLuc: counter-screen for ROR gamma inhibitors: Gal4-VP16 reporter; Drosophila S2 Gal4-VP16 UAS-luciferase, luminescence, 20 h; Potency, µM (titrated, usually from 53.6 µM), without a hit: at the top dose activity, negative = inhibition, hits mostly inhibitors; hit rate 3.5% among 310,000; AID 2546;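 further: Gal4-VP16 expression switched on by copper sulfate through the metallothionein promoter; nearly all actives have a fitted effect of over 50% in size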
# Starred values were filed as active, the others as inactive; u = inconclusive; x = not tested or not shown; [ ] = remark or other dose. Rows were chosen to be rich in hits. Some 12% of all compounds tested hit in one or more screens of this group. Unless noted, the call rests on the fitted dose curve; in most records, active means well fitted curve in the direction sought with a large enough effect; inconclusive means small, poorly fitted or top-dose-only effect, or another doubt; inactive means no such curve, though single readings can be large; an effect the other way counts as inactive or inconclusive. Unless noted, on the % scale 0 is the no-effect control and ±100 the full control effect; potency means the concentration at half of the fitted maximal effect.
SMILES,Sfp inh,PLK1 PBD block,ALDH1A1 inh,RORgamma inh,Gal4-VP16 FLuc
CC(C)(CNC(=O)c1ccccc1F)CNC(=O)c1ccccc1F,x,-4%,x,x,x
COc1ccccc1CNC(=O)c1c(N)n(CCCN2CCOCC2)c2nc3ccccc3nc12,56µM*,0%,u,-20%,u
CCc1nc2ccc(C(=O)NCCCN3CCCC3=O)cn2c1N(CC)C(C)=O,x,0%,x,x,x
COC(=O)Cc1ccc(NC(=S)NCCC(C)C)cc1,-6%,-11%,3%,10µM*,u
CN1CCN(c2nc3ccccc3nc2C(C#N)C(=O)OC2CCCCC2)CC1 (stereo not given),0%,-9%,16µM*,-8%[10 µM],2%
O=C(NCc1nnc(SCC(=O)N2CCC(Cc3ccccc3)CC2)o1)c1ccccc1F,0%,-12%,8.9µM*,19%,0%
COC(=O)N1CCC2(CC1)CN(c1ccncc1)C2,5%,x,9%,-22%,-1%
N#C/C(=C\c1cc2ccccc2nc1N1CCOCC1)C(=O)Nc1ccc(N2CCOCC2)cc1,17%,-5%,-12%,-6%,3%
Cc1ccc(NC(=O)CCCCCN2C(=O)c3ccccc3C2=O)nc1,14%,-1%,-9%,19%,u
COc1ccc(CCNC(=O)c2ccc3nc(N4CCCCC4)sc3c2)cc1OC,-7%,-4%,x,2.2µM*,u
C/C(=N\NC(=O)c1ccccc1)c1nc2ccccc2n1C,-13%,0%,-9%,1.6µM*,3.2µM*
CCC(CC)C(C(=O)NCc1ccccc1)N1CCN(CCN2CCOCC2)CC1 (stereo not given),x,-13%,x,x,x
C/C(=C(/CCO)SS/C(CCO)=C(\C)N(C=O)Cc1cnc(C)nc1N)N(C=O)Cc1cnc(C)nc1N,-4%,x,x,-23%,-2%
O=C1CC(Cc2ccccc2)C(=O)N1CCCn1ccnc1 (stereo not given),u,x,16µM*,-14%,4%
COc1cccc(-c2nc(CS(=O)(=O)CC(=O)Nc3cccc(C(C)=O)c3)c(C)o2)c1,12%,24µM*,x,7%,-5%
O=C(N/N=C/c1ccccc1)c1ccc2c(c1)OCO2,18%,-7%,x,u,11µM*
Cc1[nH]n(-c2ccccc2)c(=O)c1N=Nc1ccccc1,16%,1%,8%,20%,u
CCCc1[nH]n(-c2ccc([N+](=O)[O-])cc2)c(=O)c1C=NCCc1c[nH]c2ccccc12,u,-1%,3%,-29%,-1%
Cc1ccc(-n2c(SCC(N)=O)nc3c([nH]c4ccccc43)c2=O)cc1,17%,-12%,11µM*,5%,27%
CCOC(=O)c1c(NC(=O)C2CCCO2)sc2c1CCC2 (stereo not given),-12%,-5%,22µM*,17%,20%
O=C(Nc1ccc2c(c1)CCO2)Nc1nnc([C@H]2C[C@H](O)[C@@H](CO)O2)s1,x,-13%,x,x,x
CCS(=O)(=O)c1ccc(Sc2nncn2C)c([N+](=O)[O-])c1,0%,-21%,22µM*,-2%,-4%
CCCCNC(=O)c1ccc2nc(-c3ccco3)c(-c3ccco3)nc2c1,32µM*,21µM*,5µM*,-31%,18%
O=C(NC(C(=O)c1ccccc1)n1c(=O)cc[nH]c1=S)c1ccccc1 (stereo not given),u,27µM*,u,9%,u
COc1ccc2c(Cc3c4ccccc4cc4ccccc34)cncc2c1O,x,x,-9%[13.5 µM],x,x
SMILES,Sfp inh,PLK1 PBD block,ALDH1A1 inh,RORgamma inh,Gal4-VP16 FLuc
CC(C)Cc1nnc(NC(=O)c2cc(-c3ccccc3)nc3ccccc23)s1,-22%,u,u,4.5µM*,u
CC(=O)c1ccc(Sc2ccccn2)c([N+](=O)[O-])c1,11%,-1%,x,14%,-8%
CCCN(CCC)C(=O)[C@@H](CCC(=O)O)NC(=O)c1ccccc1,u,x,19%[20.9 µM],-13%[16.9 µM],-6%[17 µM]
CC(=O)Nc1cccc(NC(=O)c2sc3ncn(CC(=O)N4CCCCC4)c(=O)c3c2C)c1,-4%,-8%,0.89µM*,-9%[0.365 µM],x
Oc1[nH]c2ccccc2c1N=NC(=S)NCC1CCCO1 (stereo not given),u,-2%,11%,-13%,-10%
CCc1c2c(nc3ccc(OC)cc13)-c1nc3ccccc3c(=O)n1C2,6%,x,x,u,u
COc1ccc(C(=O)CSc2nc(SC)ns2)cc1OC,-11%,-1%,3%,-9%,22%
COC(=O)C1=CN(c2cccc(OCc3ccccc3)c2)C(N)=C(C#N)C1c1cccc(F)c1 (stereo not given),x,-7%,x,x,x

# Bioassay records deposited in PubChem by National Center for Advancing Translational Sciences (NCATS).
